This is an account of results in the supplement of paper PMC9023506.

Counter-ions that a name gives are not always drawn.

The assay concerns Danio rerio larvae (5 dpf). Kind of assay: excitability to 1-s acoustic pulses, difference vs DMSO (percentage points (treated minus DMSO)); higher = more of the behaviour than the DMSO vehicle control. The note with it: 10 µM; exposure time: 3 h pre-incubation + 3 h imaging. How it is done: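 5-dpf wild-type zebrafish larvae were imaged in 96-well plates. They were treated with 190 Tocris FDA-approved drugs at 10 µM (1 µl/ml DMSO) for 3 h before and 3 h during imaging at 28.5 °C, 48 larvae per drug. Automated image analysis gave % time moving and optomotor responses. Values are drug group mean minus DMSO vehicle mean (n=844), in percentage points, for 10 behaviours.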
As to `Cc1cccc([C@H](C)c2c[nH]cn2)c1C` [Dexmedetomidine hydrochloride], the “excitability to 1-s acoustic pulses” value amounted to 8.78.
The figure for `COc1cc2c(cc1OC)C1CC(=O)C(CC(C)C)CN1CC2` (configuration not stated) [Tetrabenazine] is 21.7; for `CC(C)C[C@H]1C(=O)N2CCC[C@H]2[C@]2(O)O[C@](NC(=O)[C@@H]3C=C4c5cccc6[nH]c(Br)c(c56)C[C@H]4N(C)C3)(C(C)C)C(=O)N12` [Bromocriptine mesylate] it is 17.6.
The figure for `N[C@@H]1C[C@H]1c1ccccc1` [Tranylcypromine hydrochloride] is 0.887; for `CC(O)(CS(=O)(=O)c1ccc(F)cc1)C(=O)Nc1ccc(C#N)c(C(F)(F)F)c1` (configuration not stated) [Bicalutamide] it is 3.69.
On to `CC[C@@H](C(N)=O)N1CCCC1=O` [Levetiracetam], for which the “excitability to 1-s acoustic pulses” value was 1.84.
The figure for `CN1C[C@H](C(=O)N[C@]2(C)O[C@@]3(O)[C@@H]4CCCN4C(=O)[C@H](Cc4ccccc4)N3C2=O)C[C@@H]2c3cccc4[nH]cc(c34)C[C@H]21` [Dihydroergotamine mesylate] is 1.17; for `C=CCN1C[C@H](C(=O)N(CCCN(C)C)C(=O)NCC)C[C@@H]2c3cccc4[nH]cc(c34)C[C@H]21` [Cabergoline] it is 10; for `O=c1[nH]c2ccccc2n1C1CCN(CCCC(c2ccc(F)cc2)c2ccc(F)cc2)CC1` [Pimozide] it is -3.54.
The figure for `COc1ccc(C(CN(C)C)C2(O)CCCCC2)cc1` (configuration not stated) [Venlafaxine hydrochloride] is 8.33; for `CCN(C)C(=O)Oc1cccc([C@H](C)N(C)C)c1` [Rivastigmine tartrate] it is 2.04; for `C=C1C[C@@H]2[C@H](CC[C@]3(C)C(=O)CC[C@@H]23)[C@@]2(C)C=CC(=O)C=C12` [Exemestane] it is 11.5.
